Screens: PubChem BioAssay, National Center for Advancing Translational Sciences (NCATS)
This is a sample that favours compounds with a hit; in the whole collection about 7.9% have one here.
MCF10A rereplic: DNA re-replication induction in MCF 10a cells; actives 2.9% (n = 350,000); Potency, µM (series often up to 46.1 µM), without a hit: top-dose activity, positive = re-replication, actives largely listed as activators; MCF 10A DNA re-replication, Hoechst nuclear intensity, 48 h; AID 624296; note: % of control where 0% means no effect; nearly all actives have a fitted effect of over 50% in size
KB-3-1 tox: KB-3-1 parental cell cytotoxicity; KB-3-1 viability, CellTiter-Glo ATP luminescence, 72 h; Potency, µM (highest dose often 46.1 µM), usual class: cytotoxic; actives 1.4% (n = 400,000); note: % is set by controls: 0 for no effect and ±100 for the full control effect; nearly all actives have a fitted effect of over 60% in size
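KB-3-1 parental drug-naive adenocarcinoma cells in DMEM/10% FBS, incubated 72 h at 37 C with pin-transferred compounds across a concentration series. Viability by CellTiter-Glo luminescence; concentration-response curves fitted after normalization.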
HT1080-NT tox: kills 2HG-producing HT-1080-NT fibrosarcoma cells | Potency, µM (series often up to 46.1 µM), for the others: at the highest dose activity, negative = less viability, usual class: cytotoxic | HT-1080-NT fibrosarcoma viability, CellTiter-Glo ATP luminescence, 48 h | actives 1.6% (n = 360,000);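 note: NT is the 2HG producing partner of a matched IDH1 knockdown line; 0% = DMSO-treated cells and -100% = media-only wells without cells; nearly all actives have a fitted effect of over 55% in size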
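HT-1080-NT; 750 cells/well; 5% FBS RPMI; 48 h compound, 37 degrees C; CellTiter-Glo luminescence; curve fitting and curve-class assignment.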
HT1080 IDH1KD tx: kills HT-1080 cells with IDH1 knockdown. actives 2% (n = 360,000). Potency, µM (top dose mostly 46.1 µM), without a hit: at the top dose activity, negative = toxicity, actives largely listed as cytotoxic. HT-1080 IDH1 knockdown viability, ATP luminescence, 48 h;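 note: 0% = DMSO wells and -100% = cell-free medium wells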
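HT-1080-IDH1KD cells (IDH1 knocked down), 750/well in RPMI with 5% FBS, treated with compound 48 h at 37 degrees C. Viability by CellTiter-Glo luminescence, normalised to DMSO and no-cell wells; concentration-response curves classed.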
SW480 rereplic: induces DNA re-replication in SW480 colon adenocarcinoma cells; SW480 DNA re-replication, Hoechst DNA content imaging, 48 h; Potency, µM (top dose mostly 46.1 µM), without a hit: at the highest dose re-replication activation, most hits filed as activators; actives 1.8% (n = 340,000); note: % of control where 0% means no effect; nearly all actives have a fitted effect of over 55% in size
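250 cells/well; 23 nL cpd via pin tool; 48 hr, 37 C, 5% CO2; Hoechst 40 min; imager read of total nuclear intensity, ex 405/em 500-530 nm.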
KB-V1 MDR tox: KB-V1 MDR subline cytotoxicity; KB-V1 MDR cells viability, CellTiter-Glo, 72 h; AID 1347076; Potency, µM (highest dose often 46.1 µM), most hits filed as cytotoxic; actives 3.4% (n = 400,000); note: % is set by controls: 0 for no effect and ±100 for the full control effect; nearly all actives have a fitted effect of over 60% in size
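qHTS viability screen in drug-selected KB-V1 MDR cells: 72 h compound treatment at 37 degrees C, ATP luminescence end point.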
The depositor's hits bear a star; i = inactive; ? = inconclusive; / = no result given. Calls come from the whole dose curve; as a rule, active = well fitted curve in the direction sought with a large enough effect; inconclusive = small, poorly fitted or top-dose-only effect, or another doubt; inactive = no such curve, though single readings can be large; an effect the other way counts as inactive or inconclusive. Potency is the fitted concentration of half-maximal effect.

SMILES	MCF10A rereplic	KB-3-1 tox	HT1080-NT tox	HT1080 IDH1KD tx	SW480 rereplic	KB-V1 MDR tox
CCCCN(CCCC)C(=O)CSc1nnc2n(C)c(=O)c3c4c(sc3n12)CCCC4	-10%	?	-5%	-5%	1%	23µM*
COc1ccc(/C=C/c2nc(-c3ccccc3O)n(-c3ccccc3)n2)cc1	7%	i	-1%	-8%	?	16µM*
S=C(NCc1ccc2[nH]c3c(c2c1)CCCC3)Nc1ccccc1Cl	3.7µM*	?	-9%	-14%	5%	?
O=C(NCc1ccccc1)c1noc2c1CCCCC2	?	i	?	?	?	21µM*
CCc1ccc(-n2c(=O)c3c4c(sc3n(Cc3cc(=O)n5c(C)cccc5n3)c2=O)CCC4)cc1	/	i	/	/	/	i
C=CCNC(=S)NNC(=O)c1ccc(OCCC)cc1	6%	i	14%	10%	-9%	i
CCOCCCNC(=S)N1CCCN(c2nc3cc(C)ccc3cc2C#N)CC1	0%	i	?	7%	5%	i
CCN(CC)C(=O)CSc1nc2ccccc2c(=O)n1OC(C)C	-1%	i	2%	10%	-3%	2.6µM*
COc1ccc(C2CC(=O)c3cc(-c4nc(-c5ccc(Cl)cc5)cs4)c(=O)[nH]c3C2)cc1OC (centres undefined)	/	i	/	/	/	i
C=C1NN(Cc2ccc(OC)cc2)C(=O)N1c1ccccc1	/	i	/	/	/	i
O=C(CCN1CCCCCC1)c1ccccc1	-2%	i	12%	3%	-2%	i
CN(C(=O)CSc1nc2ccc(NC(=O)COc3ccccc3Cl)cc2s1)c1ccccc1	/	i	/	/	/	i
Cc1nc(Sc2ccc(Br)cc2)c(C#N)c(C)c1[N+](=O)[O-]	21µM*	?	?	?	18%	?
Cc1cc(C)c2[nH]c(=O)c(CN(CC3CCCO3)C(=S)Nc3ccccc3)cc2c1 (centres undefined)	5%	i	3%	11%	-2%	i
CCCc1cc(=O)[nH]c(SCC(=O)Nc2sc(C(N)=O)c(C)c2C(=O)OCCOC)n1	-5%	8.2µM*	2.3µM*	2.6µM*	11%	?
O=c1[nH]c(-c2ccco2)nc2sc3c(c12)CCCC3	-6%	i	7%	28%	1%	18µM*
COc1ccccc1N1CCN(Cc2nc(-c3cc(OC)c(OC)c(OC)c3)no2)CC1	/	i	/	/	/	i
N=C1SCC(=O)N1c1ncc(Cc2cccc(Cl)c2)s1	12µM*	i	-22%	-22%	?	?
CCCCC(=O)OC1CCC2C3CCc4cc(O)ccc4C3CCC12C (centres undefined)	?	i	?	?	?	?
CCn1c(SCC(=O)Nc2ccc3c(c2)oc2ccccc23)nnc1-c1ccc(N)cc1	?	?	?	?	?	18µM*
COc1cccc2[nH]c3c(N4CCCC(C)C4)ncnc3c12 (centres undefined)	4%	i	5%	-4%	-6%	6.5µM*
CCc1c(C)sc2nc(C(C)C)nc(SCC(=O)N3CCc4ccccc4C3)c12	0%	i	1%	9%	1%	i
O=C(/C=C/c1cccc(F)c1)NNC(=O)c1ccncc1	5%	?	-8%	-30%	0%	8.2µM*
COC(=O)C1=CN(c2ccc(F)cc2)C=C(C(=O)OC)C1c1ccc([N+](=O)[O-])cc1	10%	i	-15%	-3%	1%	i
CS(=O)(=O)N(CC(=O)Nc1ccccc1-c1ccccc1)c1cccc(F)c1	0.65µM*	i	-6%	-4%	-11%	i
CNc1ccc2ncc(-c3ccc(OC)c(OC)c3)n2n1	/	i	18µM*	?	/	i
